Values without a mark were called inactive. Records with an inconclusive call do not appear. Where a call stands in place of a potency, no number is given. Active and inactive are the calls of the source. Unless noted, the call rests on the fitted dose curve; in most records, active means well fitted curve in the direction sought with a large enough effect; inconclusive means small, poorly fitted or top-dose-only effect, or another doubt; inactive means no such curve, though single readings can be large; an effect the other way counts as inactive or inconclusive.
Legend:
[1] = qHTS for differential inhibitors of proliferation of Plasmodium falciparum line GB4 (AID 1816); settings: Potency: Plasmodium falciparum GB4 proliferation inhibition;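 further: parasite growth measured after 72 h incubation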; further: potency means the concentration at half of the fitted maximal effect
[2] = qHTS for differential inhibitors of proliferation of Plasmodium falciparum line D10 (AID 1877);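 further: parasites grown with compound for 72 h before DNA staining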; further: potency means the concentration at half of the fitted maximal effect
[3] = qHTS for differential inhibitors of proliferation of Plasmodium falciparum line W2 (AID 1883); settings: Potency: Plasmodium falciparum W2 proliferation inhibition;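 further: parasites grown with compound for 72 h before lysis and staining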; further: potency means the concentration at half of the fitted maximal effect
[4] = qHTS for differential inhibitors of proliferation of Plasmodium falciparum line HB3 (AID 1886); settings: Potency: Plasmodium falciparum HB3 proliferation inhibition;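 further: parasites grown with compound for 72 h before SYBR Green readout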; further: potency means the concentration at half of the fitted maximal effect
[5] = biological target: RecQ-like DNA helicase BLM (Homo sapiens) (UniProt P54132); assay: qHTS Validation Assay for Inhibitors of Bloom's syndrome helicase (BLM) (AID 2364); further: potency means the concentration at half of the fitted maximal effect
RecQ-like DNA helicase BLM (Homo sapiens), sequence (P54132 whole entry, looked up): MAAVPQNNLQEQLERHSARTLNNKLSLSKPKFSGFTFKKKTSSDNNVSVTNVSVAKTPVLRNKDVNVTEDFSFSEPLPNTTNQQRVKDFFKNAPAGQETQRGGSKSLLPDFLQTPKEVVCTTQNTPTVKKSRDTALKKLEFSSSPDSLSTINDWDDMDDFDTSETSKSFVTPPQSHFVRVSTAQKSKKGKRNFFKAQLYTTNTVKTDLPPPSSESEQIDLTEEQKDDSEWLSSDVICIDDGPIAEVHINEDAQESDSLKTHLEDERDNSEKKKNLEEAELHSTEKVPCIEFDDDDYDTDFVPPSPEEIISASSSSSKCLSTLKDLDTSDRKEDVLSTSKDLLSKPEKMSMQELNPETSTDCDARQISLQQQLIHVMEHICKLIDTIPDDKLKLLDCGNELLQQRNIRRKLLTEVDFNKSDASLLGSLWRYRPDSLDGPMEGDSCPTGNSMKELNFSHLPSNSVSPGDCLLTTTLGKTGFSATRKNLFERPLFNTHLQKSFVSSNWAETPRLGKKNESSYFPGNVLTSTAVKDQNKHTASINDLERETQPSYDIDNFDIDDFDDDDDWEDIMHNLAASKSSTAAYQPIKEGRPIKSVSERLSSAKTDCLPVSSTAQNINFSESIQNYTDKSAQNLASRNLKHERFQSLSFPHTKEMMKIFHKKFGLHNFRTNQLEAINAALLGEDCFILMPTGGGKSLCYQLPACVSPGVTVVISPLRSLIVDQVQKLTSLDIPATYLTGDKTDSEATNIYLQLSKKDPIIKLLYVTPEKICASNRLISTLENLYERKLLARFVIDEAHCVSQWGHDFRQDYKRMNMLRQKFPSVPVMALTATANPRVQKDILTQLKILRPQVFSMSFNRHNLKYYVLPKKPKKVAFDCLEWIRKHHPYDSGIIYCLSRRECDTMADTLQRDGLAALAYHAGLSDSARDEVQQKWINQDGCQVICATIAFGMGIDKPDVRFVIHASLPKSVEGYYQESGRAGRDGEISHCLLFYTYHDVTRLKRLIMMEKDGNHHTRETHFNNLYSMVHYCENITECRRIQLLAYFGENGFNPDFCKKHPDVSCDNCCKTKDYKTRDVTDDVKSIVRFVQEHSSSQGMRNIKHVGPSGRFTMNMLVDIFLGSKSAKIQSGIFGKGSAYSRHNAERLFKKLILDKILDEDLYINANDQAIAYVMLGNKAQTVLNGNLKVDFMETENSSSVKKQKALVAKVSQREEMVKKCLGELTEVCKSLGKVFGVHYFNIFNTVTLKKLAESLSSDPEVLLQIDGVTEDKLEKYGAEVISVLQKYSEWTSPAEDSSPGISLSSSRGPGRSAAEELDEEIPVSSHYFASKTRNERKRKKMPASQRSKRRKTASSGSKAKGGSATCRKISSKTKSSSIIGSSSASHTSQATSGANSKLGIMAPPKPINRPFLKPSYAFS
Procedure, shortened: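 50 nM BLM preincubated 15 min at room temperature with compound in pH 8.0 Tris buffer containing 2.5 ug/ml poly(dI-dC); started with 200 nM TAMRA/BHQ-2 forked duplex and 2 mM ATP (final). Unwinding read as TAMRA fluorescence increase, two reads 2 h apart.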

[6] = qHTS for differential inhibitors of proliferation of Plasmodium falciparum line 7G8 (AID 1815);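 further: parasite growth measured after three days of incubation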; further: potency means the concentration at half of the fitted maximal effect
[7] = Validation screen for small molecules that induce DNA re-replication in SW480 colon adenocarcinoma cells (AID 504364)
Procedure, shortened: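 SW480 cells seeded at 250 per well were exposed to compound or DMSO for 48 hr at 37 C, 5% CO2, then stained with Hoechst for 40 min. DNA content per nucleus was imaged (405 nm ex, 500-530 nm em).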

[8] = Primary qHTS for inhibitors of nuclear receptor binding SET domain protein 2 (NSD2) in an isogenic RCH-ACV NSD2 p.E1099K mutant (9B) (AID 1645876); further: potency means the concentration at half of the fitted maximal effect; nearly all actives have a fitted effect of over 70% in size
[9] = Primary qHTS for inhibitors of nuclear receptor binding SET domain protein 2 (NSD2) in an RCH-ACV wild type WT cells (2C) (AID 1645877); further: potency means the concentration at half of the fitted maximal effect; nearly all actives have a fitted effect of over 70% in size
[10] = biological target: Glutathione peroxidase 1 (Homo sapiens) (UniProt P07203); assay: Primary qHTS Assay for Inhibitors of Recombinant Selenoprotein Glutathione Peroxidase 1 (GPX1) (AID 1845191); further: nearly all actives have a fitted effect of over 65% in size
Glutathione peroxidase 1 (Homo sapiens), sequence (P07203 whole entry, looked up): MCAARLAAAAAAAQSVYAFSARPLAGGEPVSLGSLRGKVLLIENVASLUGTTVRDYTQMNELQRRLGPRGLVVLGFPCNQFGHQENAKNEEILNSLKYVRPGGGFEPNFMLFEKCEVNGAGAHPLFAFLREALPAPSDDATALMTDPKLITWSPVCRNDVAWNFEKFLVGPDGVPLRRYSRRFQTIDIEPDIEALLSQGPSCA
Procedure, shortened: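 GR-coupled assay: compounds preincubated 30 min at room temperature with GPX1, then reaction started with CHP; final 10 nM GPX1, 1 mM GSH, 0.5 mM CHP, 0.5 mM NADPH, 100 nM GR, 0.01% BSA, pH 7.5 Tris buffer. NADPH fluorescence (340/450 nm) read at 0 and 15 min.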

[11] = biological target: Phospholipid hydroperoxide glutathione peroxidase GPX4 (Homo sapiens) (UniProt P36969); assay: Primary qHTS Assay for Inhibitors of Recombinant Selenoprotein Glutathione Peroxidase 4 (GPX4) (AID 1845192); settings: outcome: dose series up to 50 µM unless noted; further: nearly all actives have a fitted effect of over 65% in size
Phospholipid hydroperoxide glutathione peroxidase GPX4 (Homo sapiens), sequence (P36969 whole entry, looked up): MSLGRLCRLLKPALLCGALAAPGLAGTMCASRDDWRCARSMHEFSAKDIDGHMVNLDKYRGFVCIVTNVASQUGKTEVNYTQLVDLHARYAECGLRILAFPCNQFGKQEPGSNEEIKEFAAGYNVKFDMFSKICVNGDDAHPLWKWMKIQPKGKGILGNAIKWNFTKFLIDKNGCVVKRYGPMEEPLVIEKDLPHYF
Procedure, shortened: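 GR-coupled assay: recombinant GPX4 preincubated 30 min with compound at room temperature; final 200 nM GPX4, 1 mM GSH, 0.5 mM cumene hydroperoxide, 0.5 mM NADPH, 100 nM GR, 0.01% BSA, pH 7.5 Tris. NADPH fluorescence (340/450 nm) read at 0 and 15 min.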

[12] = qHTS profiling for inhibitors of Plasmodium falciparum proliferation (AID 504749); further: nearly all actives have a fitted effect of over 60% in size; settings: P. falciparum in erythrocytes, SYBR Green DNA, 72 h, at 28.7 µM (top of the series)
Procedure, shortened: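 Readout was DNA-dye fluorescence from lysed cultures, ex 485/em 535 nm. Parasitized red cells had grown 72 h with compound; data scaled between 0.29 uM artemisinin and DMSO wells and corrected using vehicle-only plates.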

[13] = Stat Signaling Pathway (AID 446; active means well fitted curve in either direction with a large enough effect, not every such curve was filed as active;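 further: ME-180 cervical cancer cells given 40 pM IL-6 alongside compound; SIE-controlled beta-lactamase reporter measured as 460/530 nm FRET emission ratio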); settings: ME-180 (cervical carcinoma) SIE beta-lactamase reporter, IL-6 stimulated, 5 h; at 7.69 µM (top of the series) unless noted
Procedure, shortened: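 IL-6/STAT signaling read in ME-180 cells via an SIE beta-lactamase reporter. Stimulus was 40 pM IL-6 (its AC50) for 5 hrs, so both activation and inhibition register.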

[14] = biological target: Glucocorticoid receptor (Homo sapiens) (UniProt P04150); assay: GR-EFC Redistribution (AID 451; calls by dose curve; further: potency means the concentration at half of the fitted maximal effect); settings: CHO-K1 GR-EFC translocation, beta-gal luminescence, 2 h
Glucocorticoid receptor (Homo sapiens), sequence (P04150 whole entry, looked up, the tested form may be a part): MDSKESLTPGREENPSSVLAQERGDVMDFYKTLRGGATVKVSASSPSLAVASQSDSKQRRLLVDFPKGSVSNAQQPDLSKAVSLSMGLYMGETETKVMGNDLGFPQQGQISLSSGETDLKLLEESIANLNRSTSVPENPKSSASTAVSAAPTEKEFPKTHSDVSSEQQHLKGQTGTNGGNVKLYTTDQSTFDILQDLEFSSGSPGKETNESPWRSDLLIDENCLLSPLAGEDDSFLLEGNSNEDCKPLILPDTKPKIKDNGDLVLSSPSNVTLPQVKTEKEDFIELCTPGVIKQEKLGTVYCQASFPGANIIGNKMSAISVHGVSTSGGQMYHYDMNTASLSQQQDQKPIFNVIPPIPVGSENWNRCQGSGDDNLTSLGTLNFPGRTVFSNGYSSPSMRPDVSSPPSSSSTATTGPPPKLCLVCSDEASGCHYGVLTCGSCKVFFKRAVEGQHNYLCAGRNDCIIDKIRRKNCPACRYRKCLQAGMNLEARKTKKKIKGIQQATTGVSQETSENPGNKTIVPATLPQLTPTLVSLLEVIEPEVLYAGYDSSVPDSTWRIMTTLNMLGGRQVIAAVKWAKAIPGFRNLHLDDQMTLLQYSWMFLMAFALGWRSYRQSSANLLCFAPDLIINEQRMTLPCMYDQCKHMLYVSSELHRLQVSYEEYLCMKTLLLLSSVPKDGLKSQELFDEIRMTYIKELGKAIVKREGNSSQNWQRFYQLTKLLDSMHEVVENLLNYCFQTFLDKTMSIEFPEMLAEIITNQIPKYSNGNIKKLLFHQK
Procedure, shortened: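 CHO-K1 cells expressing nuclear EA and GR-ED fragments of b-gal; compounds titrated up to 46 uM final, 2 h at 37 C. GR nuclear translocation read as complemented b-gal luminescence after 1 h RT detection.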

[15] = biological target: Guanine nucleotide-binding protein G(i) subunit alpha-1 (Homo sapiens) (UniProt P63096); assay: qHTS Assay for Inhibitors of RGS12 GoLoco Motif Activity (Green Fluorophore) (AID 879);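 further: negative values mean loss of peptide binding seen as reduced polarization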
Guanine nucleotide-binding protein G(i) subunit alpha-1 (Homo sapiens), sequence (P63096 whole entry, looked up): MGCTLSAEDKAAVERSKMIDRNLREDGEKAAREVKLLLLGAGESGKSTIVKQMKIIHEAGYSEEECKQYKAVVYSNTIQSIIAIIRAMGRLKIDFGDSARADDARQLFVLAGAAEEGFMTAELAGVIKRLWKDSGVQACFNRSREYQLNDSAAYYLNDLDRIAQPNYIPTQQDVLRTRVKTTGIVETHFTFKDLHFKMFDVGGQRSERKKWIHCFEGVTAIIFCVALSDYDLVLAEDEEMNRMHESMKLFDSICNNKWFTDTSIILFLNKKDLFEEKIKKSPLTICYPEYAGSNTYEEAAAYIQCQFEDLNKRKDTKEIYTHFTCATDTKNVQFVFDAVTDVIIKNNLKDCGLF
Procedure, shortened: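 Fluorescence polarization assay: 50 nM Gαi1 with 10 nM FITC-labeled RGS12 GoLoco peptide in 10 mM Tris pH 7.5, 150 mM NaCl, 0.1 mM GDP, 0.05% NP40, 10 min at room temperature with compound.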

[16] = biological target: Pyruvate kinase (Leishmania mexicana) (UniProt Q27686); assay: qHTS Validation Assay for Inhibitors of Leishmania Mexicana Pyruvate Kinase (AID 945)
Pyruvate kinase (Leishmania mexicana), sequence (Q27686 2-499 E452W): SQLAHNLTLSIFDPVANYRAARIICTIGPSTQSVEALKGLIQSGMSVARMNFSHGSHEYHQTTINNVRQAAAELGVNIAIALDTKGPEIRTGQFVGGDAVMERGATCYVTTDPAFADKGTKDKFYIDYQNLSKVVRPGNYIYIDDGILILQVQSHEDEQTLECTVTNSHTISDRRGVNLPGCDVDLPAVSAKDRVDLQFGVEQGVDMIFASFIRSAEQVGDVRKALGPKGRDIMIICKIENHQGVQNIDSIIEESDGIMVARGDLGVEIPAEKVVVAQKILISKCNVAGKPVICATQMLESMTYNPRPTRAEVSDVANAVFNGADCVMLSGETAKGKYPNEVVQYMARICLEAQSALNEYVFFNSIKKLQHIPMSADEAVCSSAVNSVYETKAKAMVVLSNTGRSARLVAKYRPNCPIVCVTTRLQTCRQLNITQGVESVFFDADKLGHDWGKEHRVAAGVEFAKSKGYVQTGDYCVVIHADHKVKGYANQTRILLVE
Procedure, shortened: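 Eight-point qHTS titrations; enzyme 0.2 nM LmPYK (E451W mutant); substrates 0.5 mM PEP, 0.1 mM ADP; 7 mM MgCl2; 1 h room temperature; PKLight luminescence normalized to neutral control.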

[17] = biological target: Pyruvate kinase PKM (Homo sapiens) (UniProt P14618); assay: qHTS Assay for Activators of Human Muscle Pyruvate Kinase (AID 954; active means well fitted curve in the direction sought with a large enough effect, not every such curve was filed as active)
Pyruvate kinase PKM (Homo sapiens), sequence (P14618 whole entry, looked up): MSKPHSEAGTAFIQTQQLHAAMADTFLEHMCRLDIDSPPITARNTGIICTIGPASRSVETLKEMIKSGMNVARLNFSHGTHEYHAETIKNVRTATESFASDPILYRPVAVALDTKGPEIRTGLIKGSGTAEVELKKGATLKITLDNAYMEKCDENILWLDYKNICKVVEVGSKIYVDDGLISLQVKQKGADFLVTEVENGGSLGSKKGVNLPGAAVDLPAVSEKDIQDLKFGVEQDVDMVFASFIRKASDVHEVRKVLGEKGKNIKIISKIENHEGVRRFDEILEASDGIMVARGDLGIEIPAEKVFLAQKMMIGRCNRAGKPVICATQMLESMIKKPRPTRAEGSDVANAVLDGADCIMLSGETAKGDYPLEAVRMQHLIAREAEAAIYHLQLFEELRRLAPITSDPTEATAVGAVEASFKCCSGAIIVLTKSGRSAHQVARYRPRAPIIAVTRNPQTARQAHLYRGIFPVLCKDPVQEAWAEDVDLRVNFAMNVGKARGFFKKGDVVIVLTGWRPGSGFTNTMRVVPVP
Procedure, shortened: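 Enzyme was run at intermediate activity so both inhibitors and activators could be detected. ATP formed from ADP and PEP by 0.1 nM human PKM2 during a 1 h room-temperature incubation was quantified by coupled luciferase luminescence.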

[18] = biological target: Alpha-galactosidase A (Homo sapiens) (UniProt P06280); assay: Counterscreen for Glucocerebrosidase Inhibitors: qHTS Assay for Human alpha-Galactosidase at pH 4.5 (AID 992)
Alpha-galactosidase A (Homo sapiens), sequence (P06280 whole entry, looked up): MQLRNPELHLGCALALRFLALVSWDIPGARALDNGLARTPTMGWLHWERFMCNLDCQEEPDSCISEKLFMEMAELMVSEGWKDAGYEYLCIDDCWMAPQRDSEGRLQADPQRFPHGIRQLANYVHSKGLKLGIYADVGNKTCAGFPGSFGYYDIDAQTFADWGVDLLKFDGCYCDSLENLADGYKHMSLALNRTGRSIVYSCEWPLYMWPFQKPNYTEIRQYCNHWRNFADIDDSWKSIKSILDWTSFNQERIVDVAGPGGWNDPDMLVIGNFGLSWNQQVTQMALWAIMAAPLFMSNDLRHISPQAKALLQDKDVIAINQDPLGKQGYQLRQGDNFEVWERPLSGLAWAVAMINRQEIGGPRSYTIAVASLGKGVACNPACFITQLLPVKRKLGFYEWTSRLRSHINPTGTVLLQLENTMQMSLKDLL
Procedure, shortened: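 Read-out is 4-methylumbelliferone fluorescence (365 nm excitation, 440 nm emission) after a pH 10 NaOH/glycine stop. Reactions held 2 nM enzyme and 80 uM substrate at pH 4.5 for 20 min at room temperature.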

[19] = biological target: Cytochrome P450 1A2 (Homo sapiens) (UniProt P05177); assay: p450-cyp1a2 (AID 410; calls by dose curve)
Cytochrome P450 1A2 (Homo sapiens), sequence (P05177 whole entry, looked up): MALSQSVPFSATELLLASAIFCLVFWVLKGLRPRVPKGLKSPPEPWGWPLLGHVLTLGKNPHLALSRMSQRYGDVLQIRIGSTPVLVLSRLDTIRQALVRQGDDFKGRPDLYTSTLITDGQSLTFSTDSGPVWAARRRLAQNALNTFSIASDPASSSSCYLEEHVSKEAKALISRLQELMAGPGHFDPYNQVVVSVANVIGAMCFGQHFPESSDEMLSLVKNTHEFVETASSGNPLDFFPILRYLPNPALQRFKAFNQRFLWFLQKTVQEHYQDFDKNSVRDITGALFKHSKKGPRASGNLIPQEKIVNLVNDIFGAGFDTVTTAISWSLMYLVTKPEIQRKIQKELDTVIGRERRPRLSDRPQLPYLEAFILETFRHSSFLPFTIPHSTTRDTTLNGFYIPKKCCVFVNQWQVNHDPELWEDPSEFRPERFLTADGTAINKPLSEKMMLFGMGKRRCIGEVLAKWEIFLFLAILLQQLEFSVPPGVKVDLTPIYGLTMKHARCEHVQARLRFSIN
Procedure, shortened: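 Human CYP1A2 (20nM) demethylated Luciferin-ME at its Km (100uM) in 100mM KPO4. After 10 min compound preincubation, NADPH regeneration ran the reaction 60 min at room temperature. Luciferin was read by luminescence, normalized to 57 uM furafylline.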

C[C@]12CCC(=O)C=C1CC[C@@H]1C2[C@@H](O)C[C@@]2(C)[C@H]1CC[C@]2(O)C(=O)CO (stereo partly specified)
Potency [1]: inactive
Potency [2]: inactive
Potency [3]: inactive
Potency [4]: inactive
Potency [5]: inactive

NC(=O)C1=CN(C2OC(COP(=O)(O)OP(=O)(O)OC[C@H]3O[C@@H](n4cnc5c(N)ncnc54)[C@H](OP(=O)(O)O)[C@H]3O)C(O)C2O)C=CC1 (stereo partly specified)
Potency [6]: inactive
Potency [1]: inactive
Potency [2]: inactive
Potency [3]: inactive
Potency [4]: inactive
Potency [5]: inactive
outcome [7]: inactive

OC[C@H]1O[C@@H](n2cnc3c(Nc4ccccc4)ncnc32)[C@H](O)[C@H]1O
Potency [6]: inactive
Potency [1]: inactive
Potency [2]: inactive
Potency [3]: inactive
Potency [4]: inactive
Potency [5]: inactive

COc1cc(=O)n(C)c2c(OCC(O)C(C)(C)O)cccc12 (stereo unspecified)
Potency [6]: inactive
Potency [1]: inactive
Potency [2]: inactive
Potency [3]: inactive
Potency [4]: inactive
outcome [7]: inactive

COC1CC(C(=O)c2ccc3c(N)ncc(-c4ccc(-c5cnn(C)c5)cc4)c3n2)C1 (stereo unspecified)
Potency [8]: 1480 nM (active)
Potency [9]: 41.7 nM (active)
Potency [10]: inactive
Potency [11]: inactive

COc1cc(N2CCN(C)CC2)ccc1Nc1ncc2c(n1)N(C)c1ccccc1C(=O)N2C
Potency [8]: 2350 nM (active)
Potency [9]: 2350 nM (active)
Potency [10]: inactive
Potency [11]: inactive

CN=C(N)NCCCC(N)C(=O)O (stereo unspecified)
Potency [6]: inactive
Potency [1]: inactive
Potency [2]: inactive
Potency [3]: inactive
Potency [4]: inactive
outcome [7]: inactive
activity, negative = inhibition ([12]; parasite line A): 12.3%
activity, negative = inhibition ([12]; parasite line B): 12.2%

Cc1c(C(=O)Nc2ccc(Oc3ccnc4[nH]cc(-c5ccccc5)c34)c(F)c2)c(=O)n(-c2ccc(F)cc2)n1C
Potency [9]: 1860 nM (active)
Potency [10]: inactive

N.N.N.N.N.N.N.N.N.N.N.N.N.N.O.O.[Cl-].[Cl-].[Cl-].[Cl-].[Cl-].[Cl-].[Ru].[Ru].[Ru]
Potency [5]: 12600 nM (active)

N[C@H](Cc1ccc(O)c(O)c1)C(=O)O
Potency [6]: inactive
Potency [1]: inactive
Potency [2]: inactive
Potency [3]: inactive
Potency [4]: inactive
Potency [5]: 28200 nM (active)
outcome [7]: inactive
activity, negative = inhibition ([12]; parasite line A): 9.99%
activity, negative = inhibition ([12]; parasite line B): 20.6%

N=C(N)SCCc1cccc(CCSC(=N)N)c1
activity, negative = inhibition [13]: 0.643% [at 38 µM]
Potency [14]: > 46000 nM
outcome [15]: inactive
Potency [16]: inactive
outcome [17]: inactive
outcome [18]: inactive
Potency [6]: 6310 nM (active)
Potency [1]: 2240 nM (active)
Potency [2]: 10000 nM (active)
Potency [3]: 1000 nM (active)
Potency [4]: 8910 nM (active)
Potency [5]: inactive

CC(=O)[C@@]1(O)CC[C@H]2C3CCC4=CC(=O)CC[C@]4(C)C3CC[C@@]21C (stereo partly specified)
Potency [2]: inactive
outcome [7]: inactive

Cn1cc(-c2ccc(-c3cncc(Cl)c3N3CCC4(CCNC4=O)CC3)cc2)cn1
Potency [8]: 8330 nM (active)
Potency [9]: 833 nM (active)
Potency [11]: inactive

NCC1OC(O[C@@H]2[C@H](O)[C@@H](OC3C(O)C(N)CC(N)C3OC3OC(CO)C(O)C(O)C3N)O[C@@H]2CO)C(N)C(O)C1O (stereo partly specified)
Potency [6]: inactive
Potency [1]: inactive
Potency [2]: inactive
Potency [3]: inactive
Potency [4]: inactive

NC(=O)c1cccc2c(NC(CN3CCC3)c3ccc(Cl)c(C(F)(F)F)c3)ncnc12 (stereo unspecified)
Potency [8]: 1050 nM (active)
Potency [9]: 1320 nM (active)
Potency [10]: inactive

CC(N)=NCCCC(N)C(=O)O (stereo unspecified)
Potency [6]: inactive
Potency [1]: inactive
Potency [2]: inactive
Potency [3]: inactive
Potency [4]: inactive
Potency [5]: inactive

O=C(O)CC[C@H](NC(=O)c1ccccc1C(=O)O)C(=O)O
Potency [6]: inactive
Potency [1]: inactive
Potency [2]: inactive
Potency [3]: inactive
Potency [4]: inactive
outcome [7]: inactive

NC(=NCCC[C@H](N)C(=O)O)NO
Potency [19]: inactive
activity, negative = inhibition [13]: -18.2% [at 38 µM]
Potency [14]: > 46000 nM
outcome [15]: inactive
Potency [16]: inactive
outcome [17]: inactive
outcome [18]: inactive
Potency [6]: inactive
Potency [1]: inactive
Potency [2]: inactive
Potency [3]: inactive
Potency [4]: inactive
Potency [5]: inactive
outcome [7]: inactive

COc1cc(C(N)=O)ccc1NC(=O)[C@@H]1N[C@@H](CC(C)(C)C)[C@@]2(C(=O)Nc3cc(Cl)ccc32)[C@H]1c1cccc(Cl)c1F
Potency [8]: 235 nM (active)
Potency [9]: 93.4 nM (active)
Potency [10]: inactive

COc1c2c(nc3ccccc13)OC(C(C)(O)CO)C2 (stereo unspecified)
Potency [6]: inactive
Potency [1]: inactive
Potency [2]: inactive
Potency [3]: inactive
Potency [4]: inactive
outcome [7]: inactive

CC(=O)O[C@H]1C[C@@H]2CCC3C(CC[C@@]4(C)[C@H]3C[C@H]([N+]3(C)CCCCC3)[C@@H]4OC(C)=O)[C@@]2(C)C[C@@H]1[N+]1(C)CCCCC1 (stereo partly specified)
Potency [6]: inactive
Potency [1]: inactive
Potency [4]: inactive
Potency [5]: inactive

Source: PubChem BioAssay (NCATS)
